The source made the active and inactive calls. The call rests on the fitted dose curve; in most records, active means well fitted curve in the direction sought with a large enough effect; inconclusive means small, poorly fitted or top-dose-only effect, or another doubt; inactive means no such curve, though single readings can be large or run the other way.
Assay: Cellular Toxicity (caspase-3) HUV-EC-C (AID 656)
Conditions: HUV-EC-C cells, caspase-3 activation (apoptosis), vehicle = 0, 100 µM tamoxifen = 100%; series mostly up to 92.2 µM; caspase-3 activation: at the top concentration
Procedure, shortened: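 Luminescent caspase-3/7 activation (aminoluciferin substrate cleavage) in HUV-EC-C cells after 16 hr compound exposure, 37°C. Signal normalized to DMSO basal and 100 uM tamoxifen as 100%; AC50 from concentration-response fitted with the Hill equation.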
In the case of `Nc1ccccc1S(=O)(=O)O`, the “caspase-3 activation” value is reported as 4.09% (inactive).
With `c1ccsc1` the “caspase-3 activation” value was -1.41% (inactive).
For `FC(F)(F)c1ccccc1Cl`, the “caspase-3 activation” value was 0.918% (inactive).
With `O=C1NC(=O)c2cc([N+](=O)[O-])ccc21` the “caspase-3 activation” value was 5.85% (inactive).
For `Cc1c(C(=O)O)cccc1[N+](=O)[O-]`, the “caspase-3 activation” value was 3.95% (inactive).
In the case of `C[C@@H]1O[C@@H](O[C@@H]2[C@@H](O)[C@H](OCCc3ccc(O)c(O)c3)O[C@H](CO[C@@H]3O[C@H](CO)[C@@H](O)[C@H](O)[C@H]3O)[C@H]2OC(=O)/C=C/c2ccc(O)c(O)c2)[C@H](O)[C@H](O)[C@H]1O`, the “caspase-3 activation” value is reported as 1.26% (inactive).
In the case of `O=Cc1ccc(C(=O)O)cc1`, the “caspase-3 activation” value is reported as -4.59% (inactive).
With `NC(=O)CCCCC(N)=O` the “caspase-3 activation” value was 0.697% (inactive).
For `CCc1ccccc1`, the “caspase-3 activation” value was -1.33% (inactive).
With `CCNc1ccccc1` the “caspase-3 activation” value was 6.21% (inactive).
For `C=Cc1ccc(C=C)cc1`, the “caspase-3 activation” value was 0.318% (inactive).
With `Cc1ccccc1C(N)=O` the “caspase-3 activation” value was 0.0236% (inactive).
With `CCCCC(=O)N(C)C` the “caspase-3 activation” value was 7.48% (inactive).
With `CC#N` the “caspase-3 activation” value was -2.04% (inactive).
For `CC(=O)CCc1ccccc1`, the “caspase-3 activation” value was -1.42% (inactive).
For `C=C(C)C1CC=C(C)C(OC(C)=O)C1` (configuration not stated), the “caspase-3 activation” value was 1.01% (inactive).
With `Nc1cccc2c(=O)[nH][nH]c(=O)c12` the “caspase-3 activation” value was 0.769% (inactive).
In the case of `CC(=O)c1cc(C)oc1C`, the “caspase-3 activation” value is reported as -2.7% (inactive).
With `C=CCOC(=O)COCCC(C)C` the “caspase-3 activation” value was 1.71% (inactive).
In the case of `C=CCOC(=O)CCCCCCCC`, the “caspase-3 activation” value is reported as -0.814% (inactive).
With `NC(=S)NNC(N)=S` the “caspase-3 activation” value was 0.0591% (inactive).
With `CSCCC=O` the “caspase-3 activation” value was 0.187% (inactive).
For `CCC(C)O` (configuration not stated), the “caspase-3 activation” value was -3.66% (inactive).
For `CCCC(C)CO` (configuration not stated), the “caspase-3 activation” value was 4.07% (inactive).
For `CCC(=O)/C=C/C1C(C)=CCCC1(C)C` (configuration not stated), the “caspase-3 activation” value was -3.38% (inactive).
With `C=CCCCCCC` the “caspase-3 activation” value was 1.1% (inactive).
For `CC(C)=CCl`, the “caspase-3 activation” value was -1.45% (inactive).
In the case of `Nc1ccc([N+](=O)[O-])c(N)c1`, the “caspase-3 activation” value is reported as -2.61% (inactive).
With `CC(=O)Nc1ccccc1C` the “caspase-3 activation” value was 1.6% (inactive).
With `CCCCCCCCN` the “caspase-3 activation” value was 1.55% (inactive).
In the case of `CC(CCl)OC(C)CCl` (configuration not stated), the “caspase-3 activation” value is reported as 2.9% (inactive).
With `O=[N+]([O-])c1ccccc1CCO` the “caspase-3 activation” value was -0.586% (inactive).
